High-throughput results from PubChem BioAssay.
Sampled rows, rich in hits. Any-hit rate of the full collection: about 19%.
HT1080 IDH1KD tx: qHTS for induction of synthetic lethality in tumor cells producing 2HG: qHTS for the HT-1080-IDH1KD cell line; HT-1080 IDH1 knockdown viability, ATP luminescence, 48 h; Potency, µM (highest dose often 46.1 µM), most hits filed as cytotoxic; 2% of 360,000 active; AID 686971, 2013
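Cytotoxicity counter-line: IDH1KD HT-1080, 48 h, CellTiter-Glo. Curves classed by r2, magnitude and activity.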
ELG1 repair inh: qHTS screen for small molecules that inhibit ELG1-dependent DNA repair in human embryonic kidney (HEK293T) cells expressing luciferase-tagged ELG1. HEK293T ELG1-luciferase reporter, luminescence, 16 h; DNA damage induced by 5-fluorouridine. Potency, µM (highest dose often 46.1 µM), usual class: inhibitors. 2.3% of 330,000 active. AID 504467, 2011; also: nearly all actives have a fitted effect of over 55% in size
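Step one: seed 2,000 cells per well. Step two: pin-transfer compound or DMSO alongside 5-fluorouridine. Step three: incubate 16 hr, 37 °C, 5% CO2. Step four: add ONE-Glo, wait 30 min, read luminescence.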
TDP1 cell noCPT: qHTS for Inhibitors of human tyrosyl-DNA phosphodiesterase 1 (TDP1): qHTS in cells in absence of CPT. Potency, µM (top dose mostly 46.2 µM), actives largely listed as inhibitors. 15% of 420,000 active. DT40 Tdp1-/- hTDP1 cells, no CPT, ATP luminescence, 48 h; also: nearly all actives have a fitted effect of over 55% in size
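Compound effects on proliferation are scored in DT40 Tdp1-/-;hTDP1 cells in the absence of CPT. ATP levels (CellTiter-Glo luminescence) are recorded after a ≥48 hr, 37 °C incubation.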
TDP1 cell CPT: qHTS for Inhibitors of human tyrosyl-DNA phosphodiesterase 1 (TDP1): qHTS in cells in presence of CPT. chicken DT40 Tdp1-/-;hTDP1 cells + 20 nM CPT, ATP luminescence, 48 h. Potency, µM (highest dose often 46.2 µM), usual class: inhibitors. 12% of 420,000 active. AID 686979, 2013; also: nearly all actives have a fitted effect of over 55% in size
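Chicken DT40 Tdp1-/- cells stably complemented with human TDP1 were seeded at 400 cells/well in medium containing 20 nM camptothecin, exposed to pin-transferred compounds, and grown at 37 °C for at least 48 hr. Viability was read as ATP luminescence.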
IL1B secr inh: qHTS for Inhibitors of Inflammasome Signaling: IL-1-beta AlphaLISA Primary Screen; activity change, % at 57.5 µM; 4.7% of 360,000 active; THP-1 LPS/ATP IL-1B secretion, AlphaLISA, 16 h; hits give low values; in the data active = activity change below about -50%; inconclusive = mostly about -30% to -49%
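THP-1 cells pretreated 1 hr with compounds (up to 57.5 uM final), then stimulated with LPS (250 ng/mL final) plus ATP (1.25 mM final); secreted IL-1B measured by AlphaLISA after 16 hr, decreased signal indicating inhibition.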
HT1080-NT tox: qHTS for induction of synthetic lethality in tumor cells producing 2HG: qHTS for the HT-1080-NT fibrosarcoma cell line | HT-1080-NT fibrosarcoma viability, CellTiter-Glo ATP luminescence, 48 h | Potency, µM (series often up to 46.1 µM), most hits filed as cytotoxic | 1.6% of 360,000 active;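 also: NT is the 2HG producing partner of a matched IDH1 knockdown line; nearly all actives have a fitted effect of over 55% in size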
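Fibrosarcoma NT cells, 750 per well in 5% FBS RPMI, were exposed to compound for 48 hours. Viability: CellTiter-Glo luminescence.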
A number is an active result; - = inactive; ? = inconclusive; . = no result shown; [ ] = dose if it differs, or a comment. Unless noted, calls follow the shape of the dose curve; as a rule, active = well fitted curve in the direction sought with a large enough effect; inconclusive = small, poorly fitted or top-dose-only effect, or another doubt; inactive = no such curve, though single readings can be large; an effect the other way counts as inactive or inconclusive.

SMILES	HT1080 IDH1KD tx	ELG1 repair inh	TDP1 cell noCPT	TDP1 cell CPT	IL1B secr inh	HT1080-NT tox
Fc1cccc(-c2ccc3c(c2)CN(C(=S)NCCc2ccccc2)Cc2cnnn2-3)c1	-	.	?	?	-57.4	?
COC(=O)C1=C(c2ccc3ccccc3c2)C[C@@H]2CC[C@H]1N2C	-	-	-	?	-	-
C=CCN1CCC2(C)c3cc(O)ccc3CC1C2C (centres undefined)	-	.	?	-	-	-
Cc1ccc(-c2cc(-c3ccc(C)cc3)[n+](-c3ccccc3)c(-c3ccc(C)cc3)c2)cc1	7.3µM	?	0.37µM	0.52µM	-99	5.2µM
Cc1ccc(-c2nn(Cc3ccccc3)cc2C=O)cc1C	-	?	16µM	?	-	-
CCCCCCOc1ccc(CN2CCN(C)CC2)cc1	?	?	17.8µM	17.8µM	?	?
CCCCCSc1cc(O)c(C(CNC)C(C)C)cc1OC (centres undefined)	?	-	16µM	?	-68	?
COC(=O)[C@@H]1C[C@H]1[C@@H](NP(=O)(c1ccccc1)c1ccccc1)c1ccccc1	-	?	?	21µM	-	-
Fc1ccc(CNCCc2ccc3c(c2)OCO3)cc1	-	-	?	-	-	-
CC(=O)c1cccc(NC(=O)c2cc3c(s2)-c2c(C)cccc2OC3)c1	.	.	16µM	?	.	.
CCOc1ccccc1NC(=O)c1cccn(Cc2ccccc2C)c1=O	.	.	-	-	.	.
CC1CCCC(C)N1c1nnc(NC(=O)Cn2c(=O)oc3ccccc32)s1 (centres undefined)	-	-	13µM	-	-	-
CCCCCSc1cc(OC)c(CCN(C)C)cc1OC	?	-	?	?	?	?
O=C(NCc1c(-n2cccc2)sc2c1CCCC2)Nc1cccc(C(F)(F)F)c1	.	.	4.1µM	4.1µM	.	.
C=CCN1Cc2ccccc2-n2nncc2C1	-	.	-	-	-	-
O=C(COc1ccccc1Cl)N1CCCC(N2CCN(c3ccc(F)cc3)CC2)C1 (centres undefined)	-	?	?	?	?	-
C[C@]12CCC(=O)C=C1CC[C@@H]1[C@@H]2CC[C@@]2(C)[C@H]1CC[C@]2(C)O	-	.	?	?	-	-
C[n+]1c(-c2ccccc2)cc(-c2ccc(Cl)cc2)cc1-c1ccccc1	?	?	2.1µM	3.7µM	-83	?
COc1ccc2[nH]c(C)c(CCNCc3cc(OC)c(OC)c(OC)c3)c2c1	-	-	-	?	-	-
CC1([N+](=O)[O-])COP(=O)(NCc2cccnc2)OC1 (centres undefined)	-	.	-	-	-	-
CCCCCCCCC(c1nc2cc(C)c(C)cc2[nH]1)n1c(=O)c(-c2ccccc2Br)nc2ccccc21 (centres undefined)	-	.	?	-	-	-
COC(=O)C1=C(c2cccc(C#N)c2)C[C@@H]2CC[C@H]1N2C(=O)N1CCc2cc(OC)c(OC)cc2C1	-	?	?	?	-	-
C[C@@H]1OC(=O)[C@H]2C[C@H]3CCCC[C@@H]3[C@@H](/C=C/[C@H]3CCC[C@H](C)N3C)[C@@H]12	.	.	?	-	.	.
